Measurements: PubChem BioAssay (NCATS)
For part of these data: Measured potencies and affinities stand elsewhere. The source made the active and inactive calls.

Columns and labels:
[1] = Ebola virus entry assay, green fluorescence channel
[2] = Ebola virus entry assay, ratio channel readout
[3] = Ebola virus entry assay, blue channel fluorescence
[4] = Ebola virus entry assay, ratio channel
[5] = Ebola virus entry assay, green channel fluorescence
[6] = Ebola virus entry assay, reporter ratio channel; AC50: Channel type: primary unless noted; outcome: Channel type: primary unless noted
[7] = Ebola virus entry cell assay, ratio channel
[8] = Ebola virus entry reporter assay, green channel fluorescence
[9] = Ebola virus entry assay, blue channel (ratio component)
[10] = Ebola virus entry assay, blue channel fluorescence; remark: listed apart in the source

Structure (SMILES)	outcome [1]	outcome [2]	AC50 [3]	AC50 [4]	outcome [5]	AC50 [6]	outcome [7]	outcome [4]	outcome [3]	outcome [6]	outcome [8]	AC50 [7]	outcome [9]	outcome [10]	AC50 [2]
C=C(CC)C(=O)c1ccc(OCC(=O)O)c(Cl)c1Cl	inactive	inactive	14.1 µM (active)	15.8 µM (active)	inactive	15.8 µM (active)	inactive	–	–	–	–	–	–	–	–
CN(C)CC[C@@H](c1ccc(Br)cc1)c1ccccn1	inactive	inactive	39.8 µM (active)	–	inactive	39.8 µM (active)	inactive	inactive	–	–	–	–	–	–	–
Oc1ccc(C2CNCCc3c2cc(O)c(O)c3Cl)cc1 (stereo not given)	inactive	inactive	–	–	inactive	–	inactive	inactive	inactive	inactive	inactive	–	–	–	–
C#C[C@]1(O)CC[C@H]2[C@@H]3CCC4=Cc5oncc5C[C@]4(C)[C@H]3CC[C@@]21C	inactive	inactive	7.94 µM (active)	6.31 µM (active)	inactive	6.31 µM (active)	–	–	–	–	inactive	25.1 µM (active)	–	–	–
CCC(C)(C)C(=O)O[C@H]1C[C@@H](C)C=C2C=C[C@H](C)[C@H](CC[C@@H]3C[C@@H](O)CC(=O)O3)[C@H]21	inactive	inactive	–	7.08 µM (active)	inactive	7.08 µM (active)	inactive	–	inactive	–	inactive	–	inactive	–	–
Nc1nc(N)c2nc(-c3ccccc3)c(N)nc2n1	inactive	inactive	–	–	inactive	–	inactive	inactive	inactive	inactive	inactive	–	–	–	–
Cc1ccc(S(=O)(=O)NC(=O)NN2CC3CCCC3C2)cc1 (stereo not given)	inactive	inactive	–	–	inactive	–	inactive	inactive	inactive	inactive	inactive	–	inactive	–	–
O=C1Nc2ccc(Cl)cc2[C@@](C#CC2CC2)(C(F)(F)F)O1	inactive	inactive	17.8 µM (active)	22.4 µM (active)	inactive	22.4 µM (active)	inactive	–	–	–	–	–	–	–	–
COc1c(C)c2c(c(O)c1C/C=C(\C)CCC(=O)OCCN1CCOCC1)C(=O)OC2	inactive	inactive	–	–	inactive	–	–	inactive	inactive	inactive	–	3.98 µM (active)	inactive	–	–
Cc1cn([C@H]2C[C@H](N=[N+]=[N-])[C@@H](CO)O2)c(=O)[nH]c1=O	inactive	inactive	–	–	inactive	–	inactive	inactive	inactive	inactive	–	–	inactive	–	–
CC(=O)[C@]1(O)Cc2c(O)c3c(c(O)c2[C@@H](O[C@H]2C[C@H](N)[C@H](O)[C@H](C)O2)C1)C(=O)c1ccccc1C3=O	inactive	inactive	14.1 µM (active)	12.6 µM (active)	inactive	12.6 µM (active)	inactive	–	–	–	–	–	–	–	–
Cc1ccc(C)c(OCCCC(C)(C)C(=O)O)c1	inactive	inactive	–	–	inactive	–	inactive	inactive	inactive	inactive	inactive	–	–	inactive	–
CC(=O)CCCCn1c(=O)c2c(ncn2C)n(C)c1=O	inactive	inactive	–	–	inactive	–	inactive	inactive	inactive	inactive	–	–	inactive	inactive	–
O=C1[C@H](CC[C@H](O)c2ccc(F)cc2)[C@@H](c2ccc(O)cc2)N1c1ccc(F)cc1	inactive	inactive	28.2 µM (active)	–	inactive	28.2 µM (active)	inactive	inactive	–	–	inactive	–	–	inactive	–
CNC(=O)c1cc(Oc2ccc(NC(=O)Nc3ccc(Cl)c(C(F)(F)F)c3)cc2)ccn1	inactive	inactive	39.8 µM (active)	–	inactive	35.5 µM (active)	inactive	inactive	–	–	inactive	–	–	–	–
CCCN[C@H]1CCc2nc(N)sc2C1	inactive	inactive	–	–	inactive	–	inactive	inactive	inactive	inactive	–	–	inactive	inactive	–
CC(COc1ccccc1)N(CCCl)Cc1ccccc1 (stereo not given)	inactive	inactive	28.2 µM (active)	17.8 µM (active)	inactive	17.8 µM (active)	inactive	–	–	–	inactive	–	–	inactive	–
COc1cc2nc(N3CCN(C(=O)C4CCCO4)CC3)nc(N)c2cc1OC (stereo not given)	inactive	inactive	35.5 µM (active)	–	inactive	28.2 µM (active)	inactive	inactive	–	–	inactive	–	–	inactive	–
Nc1ccc(O)c(C(=O)O)c1	inactive	inactive	28.2 µM (active)	–	inactive	31.6 µM (active)	inactive	inactive	–	–	inactive	–	–	inactive	–
CCC(C)n1ncn(-c2ccc(N3CCN(c4ccc(OC[C@H]5CO[C@](Cn6cncn6)(c6ccc(Cl)cc6Cl)O5)cc4)CC3)cc2)c1=O (stereo not given in full)	inactive	–	–	–	inactive	–	–	inactive	inactive	inactive	–	2 µM (active)	inactive	–	2 µM (active)
Nc1cccc2c1CN(C1CCC(=O)NC1=O)C2=O (stereo not given)	inactive	inactive	–	–	inactive	–	inactive	inactive	inactive	inactive	inactive	–	inactive	–	–
CNC1(C)C2CCC(C2)C1(C)C (stereo not given)	inactive	inactive	39.8 µM (active)	–	inactive	35.5 µM (active)	inactive	inactive	–	–	inactive	–	–	–	–
CC(C)NCC(O)c1ccc(O)c(O)c1 (stereo not given)	inactive	inactive	–	–	inactive	–	inactive	inactive	inactive	inactive	–	–	inactive	inactive	–
CN(C/C=C/C#CC(C)(C)C)Cc1cccc2ccccc12	inactive	inactive	28.2 µM (active)	–	inactive	35.5 µM (active)	inactive	inactive	–	–	inactive	–	–	inactive	–
C[C@](N)(Cc1ccc(O)c(O)c1)C(=O)O	inactive	inactive	15.8 µM (active)	22.4 µM (active)	inactive	22.4 µM (active)	inactive	–	–	–	–	–	–	inactive	–
CCOC(=O)C1(c2ccccc2)CCN(CCC(C#N)(c2ccccc2)c2ccccc2)CC1	inactive	inactive	14.1 µM (active)	10 µM (active)	inactive	10 µM (active)	–	–	–	–	inactive	14.1 µM (active)	–	–	–
CCOC(=O)C1=C(C)NC(C)=C(C(=O)OC)C1c1cccc(Cl)c1Cl (stereo not given)	inactive	inactive	–	–	inactive	–	inactive	inactive	inactive	inactive	–	–	inactive	–	–
O=C1CCc2cc(OCCCCc3nnnn3C3CCCCC3)ccc2N1	inactive	inactive	–	–	–	–	inactive	inactive	inactive	inactive	–	–	inactive	inactive	–
CN(C)CCOC(c1ccc(Cl)cc1)c1ccccn1 (stereo not given)	inactive	inactive	22.4 µM (active)	–	–	39.8 µM (active)	inactive	inactive	–	–	inactive	–	–	inactive	–
